From the supplement of paper PMC7156485 come the findings set out here.

Molecules are shown by their SMILES. A number with no mark means an inactive call.
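Note: TDF is a line of transformed human dermal fibroblasts of mesenchymal origin.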

The assay has as its system HCC1569. Description: H1.0 immunofluorescence intensity relative to DMSO (% of DMSO); higher = stronger H1.0 induction, active = 140 or more. As to conditions: concentration: 10 µM; 24 h. In outline:
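Cells were seeded at 800 per well in 384-well plates with RPMI containing 10% FBS; both HCC1569 and TDF lines were used. Compounds were added at 10 µM for 24 h at 37 °C, in triplicate, before fixation in 3.7% formaldehyde and staining with a rabbit anti-H1.0 antibody, an AlexaFluor 647 secondary and DAPI. H1.0 nuclear intensity or cell number is reported as percent of the plate control using the median of replicates, and HCC1569 values were smoothed for positional effects.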
For `Nc1c2c(nc3ccccc13)CCCC2O.O=C(O)C=CC(=O)O` (stereo not drawn) [Hydroxytacrine maleate], the H1.0 immunofluorescence intensity is 83.4.
With `O=P(O)(O)C(O)(Cc1cccnc1)P(=O)(O)O` [Risedronic acid], the H1.0 immunofluorescence intensity was 99.9.
As for `O=C(Nc1cccc(C(F)(F)F)c1)Nc1cc(S(=O)(=O)NC2CC2)ccc1-c1ccsc1`, the figure is 130; as for `CN(C)[C@@H](CCOc1cccc2ccccc12)c1ccccc1.Cl`, 142 (active); as for `C=CCc1ccccc1OCC(O)CNC(C)C.Cl` (stereo not drawn) [Alprenolol.HCl], 102.
The result for `CS(=O)(=O)O.N=C(N)SCCc1ccc(OCc2ccc([N+](=O)[O-])cc2)cc1` reads 158 (active); that for `O=c1cc(N2CCNCC2)oc2c(-c3ccccc3)cccc12`, 136.
As to `CCCCCCCCCCCCCCC(C(=O)O)=C(C)C(=O)O` [Chaetomellic acid A], the H1.0 immunofluorescence intensity is 100.
